Laboratory results: PMC7826789 (International Journal of Molecular Sciences, 2021)

What was measured:
Settings in all cases: Compound Concentration (nM):1000
MAP4K2 = tested on: MAP4K2
MAP4K3 = tested on: MAP4K3
MAP4K4 = tested on: MAP4K4
MAP4K5 = tested on: MAP4K5
MAPKAPK2 = tested on: MAPKAPK2
MAPKAPK5 = tested on: MAPKAPK5
MARK1 = tested on: MARK1
MARK2 = tested on: MARK2
MARK3 = tested on: MARK3
MARK4 = tested on: MARK4
MAST1 = tested on: MAST1
MEK1 = tested on: T1, MEK1
T1 construct: gene MAP2K1

MEK2 = tested on: T2, MEK2
T2 construct: gene MAP2K2

MEK3 = tested on: T3, MEK3
T3 construct: gene MAP2K3

MEK4 = tested on: T4, MEK4
T4 construct: gene MAP2K4

MEK5 = tested on: T5, MEK5
T5 construct: gene MAP2K5

MEK6 = tested on: T6, MEK6
T6 construct: gene MAP2K6

MELK = tested on: MELK
MERTK = tested on: MERTK
MET(M1250T) = tested on: MET(M1250T)
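Further: KINOMEscan scanMAX binding as percent activity remaining versus control; lower means stronger binding.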

NS(=O)(=O)c1ccc(N/N=C2\C(=O)Nc3ccc(C(=O)NCCc4c[nH]cn4)cc32)cc1 [GW300660X]
Percent Control (MAP4K2): 71% | Percent Control (MAP4K3): 86% | Percent Control (MAP4K4): 100% | Percent Control (MAP4K5): 100% | Percent Control (MAPKAPK2): 100% | Percent Control (MAPKAPK5): 100% | Percent Control (MARK1): 90% | Percent Control (MARK2): 100% | Percent Control (MARK3): 100% | Percent Control (MARK4): 100% | Percent Control (MAST1): 100% | Percent Control (MEK1): 93% | Percent Control (MEK2): 90% | Percent Control (MEK3): 39% | Percent Control (MEK4): 100% | Percent Control (MEK5): 39% | Percent Control (MEK6): 96% | Percent Control (MELK): 15% | Percent Control (MERTK): 100% | Percent Control (MET(M1250T)): 100%

NS(=O)(=O)c1ccc(N/N=C2\C(=O)Nc3ccc(-c4cnco4)cc32)cc1 [GW276655]
Percent Control (MAP4K2): 80% | Percent Control (MAP4K3): 85% | Percent Control (MAP4K4): 62% | Percent Control (MAP4K5): 84% | Percent Control (MAPKAPK2): 100% | Percent Control (MAPKAPK5): 100% | Percent Control (MARK1): 44% | Percent Control (MARK2): 85% | Percent Control (MARK3): 100% | Percent Control (MARK4): 68% | Percent Control (MAST1): 75% | Percent Control (MEK1): 91% | Percent Control (MEK2): 92% | Percent Control (MEK3): 52% | Percent Control (MEK4): 84% | Percent Control (MEK5): 70% | Percent Control (MEK6): 72% | Percent Control (MELK): 97% | Percent Control (MERTK): 60% | Percent Control (MET(M1250T)): 63%

COc1cccc(-n2ncc3c(N/N=C/c4ccncc4)ncnc32)c1 [GW784752X]
Percent Control (MAP4K2): 95% | Percent Control (MAP4K3): 100% | Percent Control (MAP4K4): 96% | Percent Control (MAP4K5): 100% | Percent Control (MAPKAPK2): 88% | Percent Control (MAPKAPK5): 89% | Percent Control (MARK1): 100% | Percent Control (MARK2): 100% | Percent Control (MARK3): 100% | Percent Control (MARK4): 84% | Percent Control (MAST1): 76% | Percent Control (MEK1): 98% | Percent Control (MEK2): 96% | Percent Control (MEK3): 79% | Percent Control (MEK4): 97% | Percent Control (MEK5): 2.3% | Percent Control (MEK6): 87% | Percent Control (MELK): 100% | Percent Control (MERTK): 86% | Percent Control (MET(M1250T)): 46%

COc1cc2ncn(-c3cc(O[C@H](C)c4ccccc4Cl)c(C(N)=O)s3)c2cc1OC [GSK237701A]
Percent Control (MAP4K2): 50% | Percent Control (MAP4K3): 33% | Percent Control (MAP4K4): 90% | Percent Control (MAP4K5): 7.5% | Percent Control (MAPKAPK2): 100% | Percent Control (MAPKAPK5): 100% | Percent Control (MARK1): 77% | Percent Control (MARK2): 100% | Percent Control (MARK3): 100% | Percent Control (MARK4): 74% | Percent Control (MAST1): 96% | Percent Control (MEK1): 90% | Percent Control (MEK2): 90% | Percent Control (MEK3): 100% | Percent Control (MEK4): 91% | Percent Control (MEK5): 59% | Percent Control (MEK6): 84% | Percent Control (MELK): 81% | Percent Control (MERTK): 28% | Percent Control (MET(M1250T)): 81%

CCS(=O)(=O)c1ccc(OC)c(Nc2ncc(-c3cccc(OC)c3)o2)c1 [GW580509X]
Percent Control (MAP4K2): 89% | Percent Control (MAP4K3): 100% | Percent Control (MAP4K4): 100% | Percent Control (MAP4K5): 100% | Percent Control (MAPKAPK2): 96% | Percent Control (MAPKAPK5): 100% | Percent Control (MARK1): 100% | Percent Control (MARK2): 100% | Percent Control (MARK3): 100% | Percent Control (MARK4): 99% | Percent Control (MAST1): 93% | Percent Control (MEK1): 100% | Percent Control (MEK2): 100% | Percent Control (MEK3): 78% | Percent Control (MEK4): 100% | Percent Control (MEK5): 4.6% | Percent Control (MEK6): 92% | Percent Control (MELK): 100% | Percent Control (MERTK): 72% | Percent Control (MET(M1250T)): 100%

CC1=C(C(=O)Nc2ccc3[nH]ncc3c2)C(c2ccc(Cl)c(Cl)c2)CC(=O)N1 (centres unmarked) [GSK299115A]
Percent Control (MAP4K2): 79% | Percent Control (MAP4K3): 79% | Percent Control (MAP4K4): 73% | Percent Control (MAP4K5): 75% | Percent Control (MAPKAPK2): 96% | Percent Control (MAPKAPK5): 100% | Percent Control (MARK1): 100% | Percent Control (MARK2): 100% | Percent Control (MARK3): 78% | Percent Control (MARK4): 100% | Percent Control (MAST1): 72% | Percent Control (MEK1): 73% | Percent Control (MEK2): 69% | Percent Control (MEK3): 77% | Percent Control (MEK4): 89% | Percent Control (MEK5): 79% | Percent Control (MEK6): 84% | Percent Control (MELK): 88% | Percent Control (MERTK): 100% | Percent Control (MET(M1250T)): 95%

CCS(=O)(=O)c1ccc(OC)c(Nc2ncc(-c3cccc(F)c3)o2)c1 [GW621970X]
Percent Control (MAP4K2): 91% | Percent Control (MAP4K3): 100% | Percent Control (MAP4K4): 100% | Percent Control (MAP4K5): 100% | Percent Control (MAPKAPK2): 92% | Percent Control (MAPKAPK5): 94% | Percent Control (MARK1): 96% | Percent Control (MARK2): 100% | Percent Control (MARK3): 100% | Percent Control (MARK4): 92% | Percent Control (MAST1): 93% | Percent Control (MEK1): 93% | Percent Control (MEK2): 92% | Percent Control (MEK3): 76% | Percent Control (MEK4): 100% | Percent Control (MEK5): 4.1% | Percent Control (MEK6): 82% | Percent Control (MELK): 86% | Percent Control (MERTK): 67% | Percent Control (MET(M1250T)): 100%

CCc1ccc(Oc2nccc(-c3c(-c4ccc(F)cc4)ncn3C3CCNCC3)n2)cc1 [SB-242719]
Percent Control (MAP4K2): 40% | Percent Control (MAP4K3): 87% | Percent Control (MAP4K4): 69% | Percent Control (MAP4K5): 53% | Percent Control (MAPKAPK2): 91% | Percent Control (MAPKAPK5): 96% | Percent Control (MARK1): 69% | Percent Control (MARK2): 77% | Percent Control (MARK3): 61% | Percent Control (MARK4): 100% | Percent Control (MAST1): 81% | Percent Control (MEK1): 93% | Percent Control (MEK2): 91% | Percent Control (MEK3): 78% | Percent Control (MEK4): 100% | Percent Control (MEK5): 100% | Percent Control (MEK6): 100% | Percent Control (MELK): 88% | Percent Control (MERTK): 100% | Percent Control (MET(M1250T)): 100%

CN(C)c1cc2c(Nc3ccc4c(cnn4Cc4ccccc4)c3)ncnc2cn1 [GW282974X]
Percent Control (MAP4K2): 92% | Percent Control (MAP4K3): 100% | Percent Control (MAP4K4): 76% | Percent Control (MAP4K5): 98% | Percent Control (MAPKAPK2): 69% | Percent Control (MAPKAPK5): 90% | Percent Control (MARK1): 100% | Percent Control (MARK2): 97% | Percent Control (MARK3): 100% | Percent Control (MARK4): 90% | Percent Control (MAST1): 77% | Percent Control (MEK1): 48% | Percent Control (MEK2): 50% | Percent Control (MEK3): 83% | Percent Control (MEK4): 89% | Percent Control (MEK5): 0% | Percent Control (MEK6): 84% | Percent Control (MELK): 90% | Percent Control (MERTK): 96% | Percent Control (MET(M1250T)): 75%

COc1cccc(-c2c[nH]c3c(N/N=C/c4ccncc4)ncnc23)c1 [GW814408X]
Percent Control (MAP4K2): 78% | Percent Control (MAP4K3): 93% | Percent Control (MAP4K4): 65% | Percent Control (MAP4K5): 68% | Percent Control (MAPKAPK2): 100% | Percent Control (MAPKAPK5): 100% | Percent Control (MARK1): 89% | Percent Control (MARK2): 100% | Percent Control (MARK3): 100% | Percent Control (MARK4): 99% | Percent Control (MAST1): 100% | Percent Control (MEK1): 95% | Percent Control (MEK2): 80% | Percent Control (MEK3): 77% | Percent Control (MEK4): 100% | Percent Control (MEK5): 0.1% | Percent Control (MEK6): 100% | Percent Control (MELK): 79% | Percent Control (MERTK): 94% | Percent Control (MET(M1250T)): 54%
